Sm TGR inh: blocks Schistosoma mansoni thioredoxin glutathione reductase. Q962Y6. actives 3% (n = 360,000). Potency, µM (doses to about 114 µM), inactives show at the top dose activity change, negative = inhibition, actives largely listed as inhibitors. AID 485364. purified TGR, DTNB reduction, TNB absorbance 405 nm; further: potency means the concentration at half of the fitted maximal effect; nearly all actives have a fitted effect of over 60% in size
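TGR 20 nM + NADPH 100 uM (dispensed conc.), cpd preinc 15 min RT; start with NADPH (500 uM addition) then DTNB (15 mM addition). Kinetic TNB absorbance, 405 nm filter. Four-parameter Hill fit across titration.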
Tb PYK inh: T. brucei pyruvate kinase inhibition | Q57TT1 | TbPYK enzyme, Kinase-Glo Plus ATP luminescence, 45 min | Potency, µM (doses to about 76.8 µM), without a hit: top-dose activity, negative = inhibition, most hits filed as inhibitors | actives 0.12% (n = 410,000); further: potency means the concentration at half of the fitted maximal effect; nearly all actives have a fitted effect of over 50% in size
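TbPYK + substrate in 50 mM TEA pH 7.2, 100 mM KCl, 10 mM MgCl2, 0.05% BSA, 0.01% Tween-20; cpd pinned; ADP 130 uM final; 45 min RT; Kinase-Glo Plus 10 min; luminescence endpoint.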
HCMV inh: inhibitors of human cytomegalovirus; HFF cells, HCMV-luciferase reporter, 72 h; active compounds read low; activity change, negative = inhibition, % at 57.5 µM; actives 4.5% (n = 410,000); in the data active means activity change below about -60%; inconclusive means no clear call, values can overlap the other calls; inactive means above about -39%
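Compounds were evaluated in HFFs infected with an HCMV luciferase reporter virus (MOI 1 PFU/cell). Luciferase in lysates collected 72 h post infection served as the replication measure.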
FMDV antiviral: foot and mouth disease virus antiviral activity; FMDV antiviral cell-based qHTS; Potency, µM (titrated, usually from 57.9 µM), without a hit: at the top dose activity change, negative = inhibition, actives largely listed as inhibitors; actives 1.2% (n = 410,000); AID 1159524; calls by dose curve; tested in HEK293T cells; further: read-out not given here; potency means the concentration at half of the fitted maximal effect; nearly all actives have a fitted effect of over 45% in size
FBPA Giardia inh: inhibitors of Giardia lamblia fructose-1,6-bisphosphate aldolase. A8B2U2. purified Giardia FBPA. Potency, µM (doses to about 59.6 µM), inactives show top-dose activity, negative = inhibition, usual class: inhibitors. actives 0.71% (n = 290,000); further: potency means the concentration at half of the fitted maximal effect; nearly all actives have a fitted effect of over 55% in size
Target sequence (A8B2U2 whole entry, looked up): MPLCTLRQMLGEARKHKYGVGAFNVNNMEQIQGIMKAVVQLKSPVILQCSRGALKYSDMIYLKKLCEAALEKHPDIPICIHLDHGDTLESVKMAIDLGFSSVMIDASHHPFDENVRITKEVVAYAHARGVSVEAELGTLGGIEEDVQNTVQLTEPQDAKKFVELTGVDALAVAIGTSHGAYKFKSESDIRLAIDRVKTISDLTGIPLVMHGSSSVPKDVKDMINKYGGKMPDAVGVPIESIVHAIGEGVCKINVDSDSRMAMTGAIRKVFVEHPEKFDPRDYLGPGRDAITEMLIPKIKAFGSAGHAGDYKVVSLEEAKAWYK
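Giardia FBPA (40 nM reagent) was preincubated 10 min at RT with compound (up to 57.5 uM final), then substrate plus GAPDH/TPI/NAD/arsenate coupling system with diaphorase/resazurin was added; resorufin fluorescence (525/598 nm) was read after 20 min.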
RE007 growth inh: less growth of the S. pombe RE007 Vpr strain. S. pombe RE007 Vpr strain, BacTiter-Glo ATP luminescence, 24 h. actives 0.21% (n = 360,000). Potency, µM (series often up to 92.2 µM), inactives show at the highest dose activity change, negative = less growth, actives largely listed as inhibitors. AID 651644; active means well fitted falling curve with a large enough effect; inconclusive means small, poorly fitted or top-dose-only effect; inactive means no such curve, though single readings can be large or run the other way; further: potency means the concentration at half of the fitted maximal effect; nearly all actives have a fitted effect of over 50% in size
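Fission yeast RE007 carrying one integrated HIV-1 vpr copy, seeded at OD 0.01 in PMG+AL medium with 23 nL pinned compound. Grown 24 h at 30 degrees; viability read by BacTiter-Glo luminescence after 5 min.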
Active calls of the source: *; u = inconclusive; x = no result shown. Rows were chosen to be rich in hits. Some 7.7% of all compounds tested hit in one or more screens of this group. Unless noted, the call rests on the fitted dose curve; in most records, active means well fitted curve in the direction sought with a large enough effect; inconclusive means small, poorly fitted or top-dose-only effect, or another doubt; inactive means no such curve, though single readings can be large; an effect the other way counts as inactive or inconclusive. On the % scale 0 is the no-effect control and ±100 the full control effect.

SMILES | Sm TGR inh | Tb PYK inh | HCMV inh | FMDV antiviral | FBPA Giardia inh | RE007 growth inh
COc1ccc(CNC(=O)c2cn(-c3cccc(OC)c3)c(=O)c3ccccc23)cc1 | -1% | 0% | -38 | -16% | x | x
Cc1cccc(OCCC(=O)NCC(=O)Nc2cccc(C)c2C)c1 | 2% | 3% | -1 | -6% | 16µM* | 4%
COc1ccc(C(c2c(O)cc(C)n(Cc3ccco3)c2=O)N2CCN(c3ccccc3)CC2)cc1 (centres undefined) | 3.2µM* | -10% | 9 | u | x | x
O=C(c1cc2ccccc2oc1=O)N(Cc1ccco1)Cc1cccs1 | 28µM* | -5% | -14 | 0% | 0% | 19%
O=C(Cc1csc(N2CCOCC2)n1)N/N=C/c1ccc(O)c(O)c1O | u | -4% | -24 | -14% | 7.9µM* | 12%
Cc1ccc(-c2nnc(Nc3ccc(F)cc3)c3ccccc23)cc1S(=O)(=O)NC(C)C | 10% | 0% | -14 | 11% | x | x
COC(=O)c1ccc(NC(=O)c2c(NCc3ccc(OC)c(OC)c3)sc3c2CCCC3)cc1 | -32% | -35% | -67* | -1% | x | x
CCCCC(=O)N1C/C=C\C(c2ccc(OC)cc2)N(Cc2ccc(F)cc2)C(=O)[C@H]1Cc1ccccc1 (some centres undefined) | u | 5% | x | u | 2% | 2%
CN(c1ncccc1CNc1nc(Nc2ccc3c(c2)CC(=O)N3)ncc1C(F)(F)F)S(C)(=O)=O | x | 1% | x | x | x | x
O=C(CCS(=O)(=O)c1cccc2nonc12)NCCc1ccccc1 | u | 1% | 16 | 9% | 2% | 11%
COc1cccc([C@@H]2Oc3ccc(Br)cc3C(=O)[C@H]2OC(=O)Nc2ccc(C)c(Br)c2)c1 | x | x | x | x | 0% | x
CCCCCc1ccc(OCCCC[n+]2ccc(C)cc2)c(CCCCC)c1 | -12% | -4% | -100* | u | -1% | u
N#C/C(=C\c1ccncc1)c1ccccn1 | 0% | -5% | -78* | -5% | 3% | u
Cc1cc(NS(=O)(=O)c2ccc(NC(=O)/C=C/c3ccco3)cc2)nc(C)n1 | 4µM* | -16% | 2 | 9% | 23% | 6%
Cc1ccc(Oc2nnc(-c3ccc(C)cc3)c3ccccc23)cc1 | 1% | -1% | 7 | 8% | -1% | 23%
CCOC(=O)c1cc(NC(=O)Nc2cc(C)ccn2)c(C)nc1C | -3% | 5% | -65* | -6% | 13% | -2%
Cc1ccc(OCCN2CCN(C(=O)CCC(=O)Nc3nnc(C)s3)CC2)cc1 | -14% | -5% | -101* | u | 1% | -19%
O=S1(=O)c2ccc(Br)cc2OC[C@H](c2ccccc2)N1Cc1ccccc1 | x | x | -3 | x | x | x
COc1ccc(-c2csc(N(Cc3ccco3)C(=O)c3cccs3)n2)cc1 | 13µM* | 0% | 1 | -22% | -4% | 37%
CC(C)CN(CCNC(=O)c1cn(C)c2ccc(S(=O)(=O)N3CCCCCC3)cc2c1=O)CC(C)C | -1% | 0% | -8 | -15% | x | x
O=C(NCc1ccccc1)C1(CC2CC(c3ccccc3)=NO2)CCNCC1 (centres undefined) | 50µM* | -9% | -26 | -20% | x | 8%
Cc1nc2cccnc2n1C1CCN(S(C)(=O)=O)CC1 | -3% | -6% | -20 | 17% | x | x
CCCCCCCn1c(=O)c(C(=O)Nc2cnccn2)c(O)c2ccccc21 | 2% | -3% | -62* | -17% | -4% | -11%
C[C@H]1[C@@H](NS(=O)(=O)c2ccc(C(F)(F)F)cc2)CC[C@@]23CCCN2C(=O)CCC[C@@H]13 | x | x | -25 | x | x | x
Cc1c(Cl)cccc1NC(=O)C1CCCN(c2nnc(-n3c(C)ccc3C)s2)C1 (centres undefined) | -27% | 0% | 22 | -26% | x | x
COc1ccc2c(c1)CC1(CN2C)C(=O)NC(=O)N(c2ccc(C)cc2)C1=O (centres undefined) | 50µM* | -17% | 8 | 0% | u | -3%
CN(C(=O)c1cnn(-c2ncc3c(n2)-c2ccccc2CCC3)c1C1CC1)C1CCOC1 (centres undefined) | x | x | x | 27% | x | x
O=C(/C=C/c1ccco1)N1CCN(c2ncccn2)CC1 | 20µM* | -8% | 42 | 35% | -1% | -9%
CCOc1ccc(NC(=O)c2c(C)oc3nc(C)nc(N4CCOCC4)c23)cc1 | 5% | 1% | 31 | -13% | x | x
COc1ccc2c(CC(=O)Nc3nc(C)cs3)coc2c1 | 0% | -2% | -4 | 0% | 1% | 17%
